Here are results for 80 molecules from PubChem BioAssay AID736 (The Scripps Research Institute Molecular Screening Center, 2007).

Out of some 97,000 compounds screened, about 210 (0.22%) were called active. This is one part of a sample in which actives are shown more often than they occur. Values without a mark were called inactive. No stated cut-off is given here; in the data, active means inhibition above about 45%; inactive means the rest.

The experiment deals with Sphingosine 1-phosphate receptor 2 (Homo sapiens) (UniProt O95136). The experiment can be described thus: human S1P2 receptor antagonists, primary screen, cell-based (AID 736).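 Further: CRE beta-lactamase reporter cells expressing human S1P2 stimulated with S1P; 0% = agonist at EC80 alone and 100% = agonist plus reference antagonist.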 The conditions noted are these: cell-based S1P2 antagonist assay, at 5 µM, hits give high values.
Sphingosine 1-phosphate receptor 2 (Homo sapiens), sequence (O95136 whole entry, looked up): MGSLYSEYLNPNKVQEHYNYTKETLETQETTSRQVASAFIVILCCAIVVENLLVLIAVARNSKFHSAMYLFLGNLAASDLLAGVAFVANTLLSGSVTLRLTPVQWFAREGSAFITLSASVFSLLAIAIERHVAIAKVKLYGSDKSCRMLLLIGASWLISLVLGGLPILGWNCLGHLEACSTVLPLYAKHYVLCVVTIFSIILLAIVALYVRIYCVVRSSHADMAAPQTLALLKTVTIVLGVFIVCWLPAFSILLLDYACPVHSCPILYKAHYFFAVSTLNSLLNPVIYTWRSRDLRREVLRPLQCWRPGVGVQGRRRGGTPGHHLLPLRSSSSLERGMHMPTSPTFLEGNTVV
With `CCC(C)NC(=O)CSC1=Nc2ccccc2C2=NC(CCC(=O)NCc3ccco3)C(=O)N12` (stereo not given), the inhibition is 1.95%. The figure for `O=C(CSc1nnnn1-c1ccccc1)NCc1ccco1` is -4.03%; for `O=C(CSCc1c(Cl)cccc1Cl)NN1C(=O)c2ccccc2C1=O` it is 7.21%. Turning to `CC(C)OCCCNc1ncnc2c1[nH]c1ccc(F)cc12`, the inhibition was 65.9% (active).

As to `CC(C)(C)c1ccc(C(=O)CSc2ncn[nH]2)cc1`, the inhibition was 19.4%. Turning to `COc1ccc(Nc2ncc(C(=O)N3CCN(c4ccccc4OC)CC3)c3ccccc23)cc1`, the inhibition was -4.51%. Take `O=C(Nc1ccc2oc(-c3ccc4ccccc4c3)nc2c1)c1cccs1`: the inhibition is 7.93%. The figure for `CC1CCN(C(=O)CN(c2ccc(Oc3ccccc3)cc2)S(C)(=O)=O)CC1` is -1.57%; for `CC(C)N(c1ccccc1)c1ncnc(NCCC(=O)O)c1[N+](=O)[O-]` it is 15.5%; for `O=C(Nc1ccccc1)c1nnsc1S(=O)(=O)c1ccc(Cl)cc1` it is 61.4% (active).

Consider `COc1ccc(C2CC(=O)Nc3sc(=N)c4c(N)c(C#N)c(N)nc4c32)cc1OC` (stereo not given), for which the inhibition was -38.4%. To `Clc1ccc(CSc2nnc(/C=C/c3ccccc3)o2)c(Cl)c1` belongs -0.17%; to `CC(C)CC[n+]1ccn(C2=C([O-])c3ccccc3C(=O)/C2=N\S(=O)(=O)c2ccccc2)c1`, 18.2%; to `CCOc1ccc(C(O)Cc2nc3ccccc3n2C)cc1` (stereo not given), -0.2%.

Take `CC(C)CCOc1ccc(C(=O)C[N+]2(C)CCOCC2)cc1`: the inhibition is 8.2%.

Turning to `O=C(Cc1c(O)c2ccccc2[nH]c1=O)NCc1ccccc1`, the inhibition is 2.46%. To `O=C(Nc1ccn(Cc2ccccc2F)n1)c1ccc(COc2ccc(Cl)cc2Cl)o1` belongs 6.95%; to `CCOC(=O)c1c(NC(=O)c2ccc(N3CCOCC3)c([N+](=O)[O-])c2)sc(C)c1C`, -6.51%; to `CC(=O)c1ccc2c(c1)c1ccccc1n2CC(C)C`, -13.4%. The figure for `O=c1cc(N2CCN(Cc3ccccc3)CC2)c(-c2ccccc2)n[nH]1` is 11.6%; for `O=[N+]([O-])c1ccccc1/C=N/n1c(COc2ccccc2)n[nH]c1=S` it is 18.3%. Take `COc1cccc(NC(=O)Cc2ccc(C)cc2)c1`: the inhibition was -17%. Take `COc1ccc(C(=O)Oc2cc(/C=N/NS(=O)(=O)c3ccc(C)cc3)ccc2OC)cc1`: the inhibition was 1.84%.

Turning to `Cc1cc([N+](=O)[O-])c(N2CCC[C@@H]2C(=O)O)c([N+](=O)[O-])c1`, the inhibition is 16.9%.

Turning to `CCN(CC)C(=O)CSc1nc2ccccc2o1`, the inhibition is 3.55%. `O=C(NC1CCCCC1)c1ccc(CNc2c(N3CCOCC3)c(=O)c2=O)cc1`: the inhibition was -21.1%. The figure for `Cc1ccccc1-n1nc(C)c2cc(C(=O)NC3CC3)sc21` is 2.59%; for `CCCCc1nnc(NC(=O)CS(=O)(=O)Cc2ccccc2)s1` it is 11.7%; for `CCN1CCN(CCCCOc2ccccc2F)CC1` it is -15.3%. With `Cc1cc(C)n2nc(C(=O)NC(C)(C)C)nc2n1`, the inhibition is -24.4%. To `COC(=O)/C(NC(C)=O)=C(\C)c1ccc(Cl)cc1` belongs -17.7%; to `C=CCN(C(=O)Nc1ccc2oc(C)nc2c1)c1ccccc1`, 3.19%; to `COc1ccc(C(F)(F)F)cc1N/C=C\c1nnnn1-c1ccc(C)cc1`, -17.3%. On to `Cc1ccc(CNC(=O)c2ccccc2CCc2ccccc2)cc1`, for which the inhibition was -23.4%. On to `CNC(=O)/C(=C\C=C\c1ccccc1)NC(=O)c1ccc([N+](=O)[O-])cc1`, for which the inhibition was 10.7%. For the molecule `CCNC(=S)Nc1cccc(Cl)c1C`, the inhibition was 13.9%. The figure for `CCCCCCCC(=O)NC(Nc1ccccc1OC)C(Cl)(Cl)Cl` (stereo not given) is -5.42%; for `Cc1ccc(-c2nc(C)sc2CC(=O)O)cc1` it is 10.8%. The figure for `O=C(Nc1cccc2ncccc12)c1ccc(-c2ccc(Cl)cc2Cl)o1` is 20.4%; for `COc1ccc2[nH]c(=O)c(CNc3ccc(C)c(C)c3)cc2c1` it is 17.9%; for `C=CCNC(=O)c1csc(-c2ccccc2)n1` it is 5.01%.

As to `O=C1CCCN1CCCNc1ncnc2c1[nH]c1ccccc12`, the inhibition is 15.4%.

As for `CCOC(=O)C(C)n1cnc2sc(C)c(C)c2c1=O` (stereo not given), the inhibition was -21.8%. With `Cc1nc2ccccc2cc1O`, the inhibition is -18.9%. The figure for `Clc1ccccc1SCc1nc2ccccc2[nH]1` is 11.2%; for `CCCNC(=S)N1CCC(NC(=O)C23CC4CC(CC(C4)C2)C3)CC1` it is 22.7%; for `O=C(/C=C/c1cc2c(cc1Br)OCO2)NCc1ccc(Cl)cc1` it is 12.8%. Take `CCN(CC)Cc1csc2ccc(Br)cc12`: the inhibition is -1.56%. As for `CCN(CC)S(=O)(=O)c1ccc(N2CCOCC2)c(C(=O)O)c1`, the inhibition is 0.01%. For `CCc1ccccc1NC(=O)/C(=C/c1ccccc1)c1ccccc1`, the inhibition was 9.77%. To `Cc1nn(Cc2ccc(F)cc2)c(C)c1NC(=O)c1noc2c1CCc1ccccc1-2` belongs 2.56%; to `CCSc1nnc(NC(=O)c2ccc(C)cc2)s1`, 0.05%. To `CCOC(=O)C1C(=O)NCC1c1ccccc1` (stereo not given) belongs -4.06%; to `COc1ccc(Br)cc1CN1CCN(C(=O)c2cccc(OC)c2OC)CC1`, -12.2%. To `CC(=O)N1CCCc2cc(S(=O)(=O)CCC(=O)N3CCN(c4ccccc4)CC3)ccc21` belongs 0.06%.

Regarding `FC(F)(F)c1nnc2ccc(N3CCN(c4ccccc4)CC3)nn12`, the inhibition is 0.81%.

For the molecule `CC(C)(C)c1ccc(C(=O)NNC(=O)Cc2ccccc2)cc1`, the inhibition was -7.08%. For `Cc1ccc(-c2cc(C(=O)NCC3CCCO3)c3ccccc3n2)o1` (stereo not given), the inhibition is 6.28%. The figure for `Cc1ccc(/C=N/NC(=O)C2=NNC(c3ccccc3)(c3ccccc3)C2)c(O)c1` is -25.5%; for `O=C(NCCCCCCNC(=O)NCc1ccco1)NCc1ccco1` it is -14.7%; for `O=C(NCCCN1CCCCC1)c1ccc2c(c1)NC(=O)C(N1CCOCC1)S2` (stereo not given) it is 14.6%. To `Cc1ccc(OCc2nnc(NC(=O)OCC(C)C)s2)cc1` belongs -11.9%; to `Fc1ccc2[nH]c3c(N4CCN(Cc5ccc6c(c5)OCO6)CC4)ncnc3c2c1`, 80.7% (active); to `O=c1c2ccccc2c(-c2ccc(F)cc2)nn1-c1ccc(C(F)(F)F)cc1`, 8.3%. On to `Brc1ccc(-c2nnc(-c3ccccc3)o2)o1`, for which the inhibition was -21.1%. The figure for `CS(=O)(=O)N1CCN(c2ccc(C(=O)NC3C4CC5CC(C4)CC3C5)cc2[N+](=O)[O-])CC1` (stereo not given) is -2.62%; for `CC1(C)NC(=O)N(CCCCSc2ccc(Cl)cc2)C1=O` it is 11.3%; for `COC(=O)c1cccc(-n2[nH]nnc2=S)c1` it is 15.5%. The figure for `Cc1ccc(-n2nc3cc(C)c(NC(=O)c4cccnc4)cc3n2)cc1` is 3.29%; for `Cc1ccc(O/C=C2\OC(=O)c3ccccc32)cc1` it is -18.2%. To `CC(N)C12CC3CC(CC(O)(C3)C1)C2` (stereo not given) belongs -17.7%; to `CCOC(=O)C1(S(=O)(=O)c2ccccc2)CCN(Cc2ccccc2)CC1`, 17%. In the case of `Fc1ccc(-n2c(Cc3ccccc3)nnc2SCc2nc(-c3ccc(Cl)cc3)no2)cc1`, the inhibition is -18.9%.

Turning to `O=C(Nc1cccc2ncccc12)C(Cl)(Cl)Cl`, the inhibition was 7.55%. The figure for `CCOC(=O)c1cc2ccccc2nc1C` is -7.13%.

Regarding `Cc1ccc(CN(N=Nc2nonc2N)c2nonc2N)c(C)c1`, the inhibition was -6.92%.

Take `C=C(C)C(=O)Nc1cccc(C(C)=O)c1`: the inhibition is -17.2%. For `Cc1ccc(-c2cnc(NC(=O)CCC(=O)N(C)Cc3ccccc3)n2C)cc1`, the inhibition was 15.9%. On to `O=C(Nc1cccc2ccccc12)c1onc2c1CCCC2`, for which the inhibition was -13%. To `CCCCNC(=O)C1CCCNC1=O` (stereo not given) belongs 0.22%.
